According to PubChem BioAssay (EPA / NIEHS):
Results filed as inconclusive are left out. More than one record can exist for a structure, and the calls need not agree. Activity calls are given as the source filed them. The calls were made as follows, unless noted: active = hit-call score of the fitted dose curve at least 0.9, where 1 is the maximum; inactive = score below 0.9.

Legend:
[1] = read-out: matrix metalloproteinase-3 (MMP3), MMP3 (gene 4314); assay: LTEA_HepaRG_MMP3: Life Technologies and Expression Analysis (LTEA) Assay for matrix metalloproteinase-3 (MMP3) using HepaRG (AID 2283519); details: mRNA level, 48 h; actives raise or lower the signal
Outline: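 Differentiated human HepaRG cells, plated 48 h on collagen I, were exposed in duplicate for 48 h in serum-free induction medium to eight half-log concentrations up to 100 uM in 0.5% DMSO. MMP3 mRNA was quantified by TaqMan qRT-PCR, normalised to ACTB, GAPDH and POLR2A.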

[2] = read-out: Paternally Expressed 10 (PEG10), PEG10 (gene 23089); assay: LTEA_HepaRG_PEG10: Life Technologies and Expression Analysis (LTEA) Assay for Paternally Expressed 10 (PEG10) using HepaRG (AID 2283520); details: mRNA level, 48 h; actives raise or lower the signal;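 as to AC50: PEG10 transcript by qRT-PCR normalised to ACTB GAPDH and POLR2A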
Outline: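 Chemicals tested on HepaRG cells for 48 h, highest concentration 100 uM. PEG10 expression assessed by qRT-PCR relative to DMSO control.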

[3] = read-out: Protein phosphatase 2A (PPP2R4), PTPA (gene 5524); assay: LTEA_HepaRG_PPP2R4: Life Technologies and Expression Analysis (LTEA) Assay for Protein phosphatase 2A (PPP2R4) using HepaRG (AID 2283522); details: mRNA level, 48 h; actives raise or lower the signal
Outline: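 Gene-expression endpoint in HepaRG hepatic cells: 48 h treatment across eight half-log concentrations up to 100 uM in 0.5% DMSO. PPP2R4 mRNA by qRT-PCR, normalized to three endogenous control genes.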

[4] = read-out: Phosphatase and tensin (PTEN), PTEN (gene 5728); assay: LTEA_HepaRG_PTEN: Life Technologies and Expression Analysis (LTEA) Assay for Phosphatase and tensin (PTEN) using HepaRG (AID 2283523); details: mRNA level, 48 h; actives raise or lower the signal
Outline: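 Differentiated human HepaRG cells, plated 48 h then switched to serum-free induction medium, were exposed in duplicate for 48 h to eight half-log concentrations up to 100 uM in 0.5% DMSO. PTEN mRNA measured by TaqMan qRT-PCR, normalized to ACTB/GAPDH/POLR2A, bidirectional fit versus DMSO.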

[5] = read-out: solute carrier (SLC22A1), SLC22A1 (gene 6580); assay: LTEA_HepaRG_SLC22A1: Life Technologies and Expression Analysis (LTEA) Assay for solute carrier (SLC22A1) using HepaRG (AID 2283524); details: mRNA level, 48 h; actives raise or lower the signal
Outline: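 Human HepaRG cells were plated 48 h, switched to serum-free induction medium, then exposed in duplicate for 48 h to 8-point half-log series from 100 uM in 0.5% DMSO. SLC22A1 mRNA measured by qRT-PCR, normalized to ACTB/GAPDH/POLR2A, fitted bidirectionally versus DMSO.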

[6] = read-out: Pyruvate Dehydrogenase Kinase 4 (PDK4), PDK4 (gene 5166); assay: LTEA_HepaRG_PDK4: Life Technologies and Expression Analysis (LTEA) Assay for Pyruvate Dehydrogenase Kinase 4 (PDK4) using HepaRG (AID 2283525); details: mRNA level, 48 h; actives raise or lower the signal
Outline: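 Differentiated human HepaRG cells, pre-cultured 48 h, were exposed in duplicate for 48 h in serum-free induction medium to eight half-log concentrations up to 100 uM in 0.5% DMSO. PDK4 mRNA was quantified by qRT-PCR, normalized to ACTB, GAPDH and POLR2A, bidirectional fitting versus DMSO.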

[7] = read-out: succinate dehydrogenase complex iron sulfur subunit B (SDHB), SDHB (gene 6390); assay: LTEA_HepaRG_SDHB: Life Technologies and Expression Analysis (LTEA) Assay for succinate dehydrogenase complex iron sulfur subunit B (SDHB) using HepaRG (AID 2283528); details: mRNA level, 48 h; actives raise or lower the signal
Outline: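 SDHB transcript level read by TaqMan qRT-PCR, housekeeping-normalised (ACTB, GAPDH, POLR2A), after 48 h chemical treatment of plated HepaRG cells; eight concentrations top 100 uM, half-log steps, 0.5% DMSO, duplicates; fitted both directions against DMSO.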

[8] = read-out: Signal transducer and activator of transcription 3 (Homo sapiens) (UniProt P40763); assay: LTEA_HepaRG_STAT3: Life Technologies and Expression Analysis (LTEA) Assay for Signal transducer and activator of transcription (STAT3) using HepaRG (AID 2283529); details: mRNA level, 48 h; actives raise or lower the signal
Outline: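 Differentiated human HepaRG cells in serum-free induction medium were exposed in duplicate for 48 h to eight half-log concentrations up to 100 uM in 0.5% DMSO. STAT3 mRNA was quantified by TaqMan qRT-PCR, normalized to ACTB, GAPDH and POLR2A, and fitted bidirectionally against DMSO.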

[9] = read-out: solute carrier (SLCO1B1), SLCO1B1 (gene 10599); assay: LTEA_HepaRG_SLCO1B1: Life Technologies and Expression Analysis (LTEA) Assay for solute carrier (SLCO1B1) using HepaRG (AID 2283530); details: mRNA level, 48 h; actives raise or lower the signal
Outline: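 Human HepaRG cultures treated for 48 h with an eight-concentration half-log series topping at 100 uM; SLCO1B1 measured by qRT-PCR and fitted bidirectionally relative to DMSO.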

[10] = read-out: sulfotransferase 2A1 (SULT2A1), SULT2A1 (gene 6822); assay: LTEA_HepaRG_SULT2A1: Life Technologies and Expression Analysis (LTEA) Assay for sulfotransferase 2A1 (SULT2A1) using HepaRG (AID 2283531); details: mRNA level, 48 h; actives raise or lower the signal
Outline: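 Gene-expression endpoint in a human liver cell line: SULT2A1 mRNA change after 48 h chemical treatment, curves fitted in both directions relative to 0.5% DMSO vehicle. Concentrations spanned eight half-log steps from 100 uM.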

[11] = read-out: Transforming Growth Factor (TGFA), TGFA (gene 7039); assay: LTEA_HepaRG_TGFA: Life Technologies and Expression Analysis (LTEA) Assay for Transforming Growth Factor (TGFA) using HepaRG (AID 2283532); details: mRNA level, 48 h; actives raise or lower the signal
Outline: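 Differentiated human HepaRG cells, plated 48 h then switched to serum-free induction medium, were exposed in duplicate for 48 h to 8-point half-log series from 100 uM in 0.5% DMSO. TGFA mRNA measured by qRT-PCR, normalized to ACTB/GAPDH/POLR2A, bidirectional fit versus DMSO.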

[12] = read-out: Transforming Growth Factor (TGFB1), TGFB1 (gene 7040); assay: LTEA_HepaRG_TGFB1: Life Technologies and Expression Analysis (LTEA) Assay for Transforming Growth Factor (TGFB1) Transporter using HepaRG (AID 2283533); details: mRNA level, 48 h; actives raise or lower the signal
Outline: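 Eight-point concentration-response (max 100 uM, half-log) in HepaRG under serum-free induction conditions, 48 h. TGFB1 mRNA by qRT-PCR, housekeeping-normalized.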

TIMP1, TIMP1 (gene 7076) = assay: LTEA_HepaRG_TIMP1: Life Technologies and Expression Analysis (LTEA) Assay for TIMP1 using HepaRG (AID 2283534); details: mRNA level, 48 h; actives raise or lower the signal
Outline: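 TIMP1 induction or repression in HepaRG cells after 48 h chemical exposure (eight concentrations, highest 100 uM), assessed by normalized qRT-PCR with bidirectional fitting to DMSO controls.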

[13] = read-out: Tumor necrosis factor receptor 1 (TNFRSF1A), TNFRSF1A (gene 7132); assay: LTEA_HepaRG_TNFRSF1A: Life Technologies and Expression Analysis (LTEA) Assay for Tumor necrosis factor receptor 1 (TNFRSF1A) using HepaRG (AID 2283535); details: mRNA level, 48 h; actives raise or lower the signal
Outline: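 Assay uses 48 h chemical treatment of differentiated HepaRG monolayers, tested in duplicate at eight concentrations from 100 uM downward in 0.5% DMSO. mRNA is normalized to ACTB, GAPDH and POLR2A, with induction or suppression fitted relative to vehicle.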

[14] = read-out: Thyroid Hormone Responsive (THRSP), THRSP (gene 7069); assay: LTEA_HepaRG_THRSP: Life Technologies and Expression Analysis (LTEA) Assay for Thyroid Hormone Responsive (THRSP) using HepaRG (AID 2283536); details: mRNA level, 48 h; actives raise or lower the signal
Outline: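 Differentiated human HepaRG cells were exposed in duplicate for 48 h in serum-free induction medium to eight concentrations (top 100 uM, half-log steps, 0.5% DMSO). Expression was quantified by TaqMan qRT-PCR, normalized to ACTB, GAPDH and POLR2A, with bidirectional fitting against DMSO.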

[15] = read-out: UDP glucuronosyltransferase (UGT1A6), UGT1A6 (gene 54578); assay: LTEA_HepaRG_UGT1A6: Life Technologies and Expression Analysis (LTEA) Assay for UDP glucuronosyltransferase (UGT1A6) using HepaRG (AID 2283539); details: mRNA level, 48 h; actives raise or lower the signal
Outline: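 Measures mRNA change in HepaRG hepatic cells exposed 48 h to chemicals (eight-point, maximum 100 uM, 0.5% DMSO vehicle) in serum-free induction medium. Expression normalized to endogenous controls; DMSO served as negative control and baseline.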

[16] = read-out: X-box binding protein 1 (XBP1), XBP1 (gene 7494); assay: LTEA_HepaRG_XBP1: Life Technologies and Expression Analysis (LTEA) Assay for X-box binding protein 1 (XBP1) using HepaRG (AID 2283540); details: mRNA level, 48 h; actives raise or lower the signal
Outline: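 Eight concentrations (half-log, highest 100 uM, 0.5% DMSO) tested in duplicate on HepaRG cells over 48 h in serum-free induction medium; qRT-PCR of XBP1 normalised to ACTB, GAPDH, POLR2A.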

[17] = LTEA_HepaRG_LDH_cytotoxicity: Cytotoxicity Assessment in the Life Technologies and Expression Analysis (LTEA) Assay (AID 2283563; active = hit-call score of the fitted dose curve at least 0.9, where 1 is the maximum;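 as to AC50: LDH activity released into spent culture medium as a marker of cell death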)
Outline: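 Spent-medium LDH after 48 h chemical exposure of HepaRG cells in serum-free induction medium; eight concentrations, half-log dilutions from 100 uM, duplicate wells, fitted upward relative to 0.5% DMSO.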

[18] = ATG_XTT_Cytotoxicity: Cytotoxicity Assessment in the Attagene TRANS-FACTORIAL HepG2 Assay (AID 2283584; active = hit-call score of the fitted dose curve at least 0.9, where 1 is the maximum;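 as to AC50: XTT signal for cell number as viability in transfected HepG2 cells; cells exposed to compound for 24 h before reading; active means loss of viability signal versus DMSO baseline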)
Outline: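 24 h chemical exposure of reporter-transfected HepG2; XTT signal loss vs DMSO indicates cytotoxicity.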

[19] = read-out: Nuclear factor NF-kappa-B p105 subunit (Homo sapiens) (UniProt P19838); assay: LTEA_HepaRG_NFKB1: Life Technologies and Expression Analysis (LTEA) Assay for Nuclear Factor Kappa B Subunit 1 (NFKB1) using HepaRG (AID 2283521); details: mRNA level, 48 h; actives raise or lower the signal
Outline: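 NFKB1 transcript was measured by TaqMan qRT-PCR on Fluidigm arrays, normalised to three housekeeping genes and fitted in both directions against 0.5% DMSO. HepaRG cells were dosed in duplicate for 48 h in serum-free induction medium, eight half-log steps from 100 uM.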

Measured: AC50

Chain of Nuclear factor NF-kappa-B p105 subunit (Homo sapiens) (P19838 whole entry, looked up): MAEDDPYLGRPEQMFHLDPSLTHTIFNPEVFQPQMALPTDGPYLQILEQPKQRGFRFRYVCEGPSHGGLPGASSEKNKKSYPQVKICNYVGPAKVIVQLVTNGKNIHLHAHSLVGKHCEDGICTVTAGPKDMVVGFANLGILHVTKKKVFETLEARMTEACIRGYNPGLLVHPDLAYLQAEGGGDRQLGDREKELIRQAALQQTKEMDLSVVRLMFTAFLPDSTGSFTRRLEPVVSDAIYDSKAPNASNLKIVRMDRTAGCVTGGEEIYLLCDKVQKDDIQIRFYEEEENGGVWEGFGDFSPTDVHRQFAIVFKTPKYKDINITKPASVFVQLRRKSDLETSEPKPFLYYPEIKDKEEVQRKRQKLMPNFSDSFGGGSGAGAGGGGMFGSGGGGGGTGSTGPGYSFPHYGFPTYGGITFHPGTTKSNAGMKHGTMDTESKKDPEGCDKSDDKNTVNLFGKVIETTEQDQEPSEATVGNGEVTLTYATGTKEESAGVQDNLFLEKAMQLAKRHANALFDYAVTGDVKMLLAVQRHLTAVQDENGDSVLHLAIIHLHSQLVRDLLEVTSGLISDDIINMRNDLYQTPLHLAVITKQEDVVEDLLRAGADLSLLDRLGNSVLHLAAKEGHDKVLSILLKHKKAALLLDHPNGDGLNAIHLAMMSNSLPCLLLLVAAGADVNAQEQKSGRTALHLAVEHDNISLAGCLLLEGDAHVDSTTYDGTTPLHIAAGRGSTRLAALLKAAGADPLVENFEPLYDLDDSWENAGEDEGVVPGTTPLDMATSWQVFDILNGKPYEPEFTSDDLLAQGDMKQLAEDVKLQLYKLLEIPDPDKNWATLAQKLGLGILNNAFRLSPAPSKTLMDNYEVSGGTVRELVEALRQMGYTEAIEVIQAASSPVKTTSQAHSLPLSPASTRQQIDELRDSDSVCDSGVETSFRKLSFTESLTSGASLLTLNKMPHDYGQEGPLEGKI
Chain of Signal transducer and activator of transcription 3 (Homo sapiens) (P40763 whole entry, looked up): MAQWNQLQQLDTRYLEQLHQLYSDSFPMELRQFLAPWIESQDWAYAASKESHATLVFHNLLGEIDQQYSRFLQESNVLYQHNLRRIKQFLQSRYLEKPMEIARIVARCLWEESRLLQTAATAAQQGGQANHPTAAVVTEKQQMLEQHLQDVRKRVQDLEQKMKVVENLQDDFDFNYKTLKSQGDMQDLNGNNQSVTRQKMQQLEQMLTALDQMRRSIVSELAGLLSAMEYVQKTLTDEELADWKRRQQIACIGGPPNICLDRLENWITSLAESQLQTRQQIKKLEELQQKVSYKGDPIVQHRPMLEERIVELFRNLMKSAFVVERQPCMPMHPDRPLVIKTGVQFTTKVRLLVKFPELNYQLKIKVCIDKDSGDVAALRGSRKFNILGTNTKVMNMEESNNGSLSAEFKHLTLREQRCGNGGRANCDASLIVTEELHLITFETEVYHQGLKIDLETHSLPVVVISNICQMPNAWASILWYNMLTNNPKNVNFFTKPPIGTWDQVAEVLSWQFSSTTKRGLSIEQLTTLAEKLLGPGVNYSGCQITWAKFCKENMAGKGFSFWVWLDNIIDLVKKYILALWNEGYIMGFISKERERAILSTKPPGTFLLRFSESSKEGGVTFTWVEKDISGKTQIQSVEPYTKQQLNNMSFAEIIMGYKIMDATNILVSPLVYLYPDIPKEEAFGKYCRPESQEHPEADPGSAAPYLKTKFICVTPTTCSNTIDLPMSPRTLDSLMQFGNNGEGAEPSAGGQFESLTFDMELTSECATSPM

O=C(O)C(Cl)(Cl)Cl
active: [15] 9.92 µM
inactive: [1] | [2] | [3] | [4] | [5] | [6] | [7] | [8] | [9] | [10] | [11] | [12] | TIMP1, TIMP1 (gene 7076) | [13] | [14] | [15] | [16] | [17] | [18]

CCOP(=S)(OCC)Oc1nc(Cl)c(Cl)cc1Cl
not listed: [18]
inactive: all other assays above

C[C@]12CCC(=O)C[C@@H]1CC[C@@H]1[C@@H]2CC[C@]2(C)[C@@H](O)CC[C@@H]12
active: [2] 50 µM
inactive: all other assays above

CCOP(=S)(OCC)SCSP(=S)(OCC)OCC
active: [6] 20.4 µM | [13] 0.214 µM | [14] 50 µM | [16] 0.245 µM
inactive: all other assays above

CC(=O)[O][Hg][c]1ccccc1
inactive: [9]
active: [1] 50 µM | [2] 50 µM | [19] 23.2 µM | [3] 28 µM | [4] 69.5 µM | [5] 2.33 µM | [6] 13.1 µM | [7] 26.2 µM | [8] 17 µM | [10] 17.6 µM | [11] 23 µM | [12] 23 µM | TIMP1, TIMP1 (gene 7076) 83.7 µM | [13] 27.6 µM | [14] 2.11 µM | [15] 18.4 µM | [16] 11.6 µM | [17] 0.688 µM | [18] 8.24 µM

CC(C)(C)c1cc(O)ccc1O
inactive: all assays above

CN(C)N=O
not listed: [1]
inactive: all other assays above

Cn1sc(Cl)cc1=O
inactive: all assays above
